Here are results for 50 compounds from PubChem BioAssay AID1851 (National Center for Advancing Translational Sciences (NCATS), 2009).

Hit rate of the full screen: of about 16,000 compounds, about 5,800 (36%) were called active. Inconclusive results (about 23%) are left out. The list shows a part of the results. Values without a mark were called inactive. Calls follow the shape of the dose curve; as a rule, active = well fitted curve in the direction sought with a large enough effect; inconclusive = small, poorly fitted or top-dose-only effect, or effect the other way; inactive = no such curve, though single readings can be large or run the other way.

Broadly, the AC50 is the concentration at which the activity in the assay is half-maximal.
% is scaled to controls: 0 for no effect and ±100 for the full control effect.

The target in this assay is Cytochrome P450 2C19 (Homo sapiens) (UniProt P33261). Briefly: Cytochrome panel assay with activity outcomes. Particulars: recombinant CYP, pro-luciferin dealkylation, luminescence, p450-cyp2c19; series mostly up to 57.1 µM; activity, negative = inhibition: at the top concentration.
Cytochrome P450 2C19 (Homo sapiens), sequence (P33261 whole entry, looked up): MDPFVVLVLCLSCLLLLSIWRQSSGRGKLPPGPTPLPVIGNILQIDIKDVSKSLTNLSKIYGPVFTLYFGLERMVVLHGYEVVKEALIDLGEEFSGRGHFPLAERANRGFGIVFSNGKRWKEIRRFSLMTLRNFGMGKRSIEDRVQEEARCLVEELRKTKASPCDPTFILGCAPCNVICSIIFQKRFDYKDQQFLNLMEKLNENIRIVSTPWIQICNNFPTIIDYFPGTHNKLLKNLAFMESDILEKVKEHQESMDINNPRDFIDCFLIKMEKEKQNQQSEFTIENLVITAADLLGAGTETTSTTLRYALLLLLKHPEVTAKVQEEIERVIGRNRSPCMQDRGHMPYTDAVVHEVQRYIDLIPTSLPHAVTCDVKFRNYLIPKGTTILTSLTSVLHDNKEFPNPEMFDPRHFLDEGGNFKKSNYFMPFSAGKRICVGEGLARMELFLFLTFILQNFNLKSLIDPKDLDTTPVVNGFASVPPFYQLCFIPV
Regarding `O=C1C2C3C=CC(C3)C2C(=O)N1/N=C/c1cn(Cc2ccc(F)cc2)c2ccccc12` (stereo not given), the concentration at half-maximal activity (AC50) was 11200 nM (active).

As to `Cc1ccc(-c2cccc(OC(=O)c3ccccc3F)c2)cc1`, the concentration at half-maximal activity (AC50) was 2510 nM (active).

For `Cc1cccc(NC(=S)N2CCC(N(C)CC3CCCO3)CC2)c1C` (stereo not given), the “activity, negative = inhibition” value is -10.8%.

With `Cc1cc(C)nc(SCCc2cccc[n+]2C)n1`, the “activity, negative = inhibition” value was 66.4% [at 11.4 µM].

For `COc1ccccc1CNc1cc(-c2ccccc2C)ncn1`, the AC50 was 1000 nM (active).

On to `CN(C)C(=O)CSC1c2ccccc2C(=O)N1c1ccccc1` (stereo not given), for which the “activity, negative = inhibition” value is -16%.

Take `Clc1ccccc1-c1ccc2ncnc(NCCN3CCOCC3)c2c1`: the “activity, negative = inhibition” value is -26.1%.

As for `COc1ccc(-c2nc(N)c3ncn([C@H]4O[C@@H](CO)[C@@H](O)[C@@H]4O)c3n2)cc1`, the activity, negative = inhibition was 31.6% [at 11.4 µM].

Take `C[C@]1(OC(=O)/C=C\c2ccccc2)C[C@@H](O)[C@@]2(O)C=CO[C@@H](O[C@H]3O[C@@H](CO)[C@@H](O)[C@@H](O)[C@@H]3O)[C@H]21`: the activity, negative = inhibition was -17.6% [at 25.6 µM].

`O=C(O)[C@@H]1[C@@H](C(=O)O)[C@]23C[C@@]2(C(=O)O)[C@]2(C(=O)O)CCC3=C3CCCC312`: the activity, negative = inhibition is 37.4% [at 11.4 µM].

Take `COc1ccc(NC(=O)c2ccc(C(=O)c3cc(OC)ccc3OC)cc2)cc1`: the “activity, negative = inhibition” value is 9.75%.

As for `O=C(NCc1ccccc1)c1ccc2c(c1)C(=O)N(CC1CCCO1)C2=O` (stereo not given), the “activity, negative = inhibition” value was -23.3%.

As to `C[C@@]1(C(NC(=O)Cc2ccc(C(F)(F)F)cc2)c2ccc(-c3ccccc3)cc2)C[C@H]1C1CCCCC1` (stereo not given in full), the “activity, negative = inhibition” value was 11.3%.

Take `c1ccc(C2OCC3(CO2)COC(c2ccccc2)OC3)cc1` (stereo not given): the AC50 is 2510 nM (active).

As for `Cc1c(C)c(C)c(CC2(C)CSC2)c(CC2(C)CSC2)c1C`, the activity, negative = inhibition is 35.5% [at 11.4 µM].

As to `Clc1ncccc1-c1nc2ccccc2n1Cc1ccccc1`, the AC50 was 28200 nM (active).

With `N#CCCn1c(=O)c(-c2ccc(F)cc2)nc2cnc(Oc3cccc(Cl)c3)nc21`, the “activity, negative = inhibition” value was 24.7%.

`CC(C)C(=O)N[C@H]1CCCN1C(=O)/C=C\c1ccccc1`: the activity, negative = inhibition is -19.8% [at 11.4 µM].

Turning to `CC(C)CSC[C@@H]1O[C@H](n2cnc3c(N)nccc32)[C@H](O)[C@@H]1O`, the activity, negative = inhibition is 39.2% [at 11.4 µM].

Consider `Cc1nc(S(=O)(=O)c2cccc(Cl)c2)nc2c1CCC2`, for which the AC50 is 15800 nM (active).

Consider `CC(C)(C)n1nnnc1C(c1cccnc1)N(Cc1ccccc1)Cc1ccco1` (stereo not given), for which the AC50 is 11200 nM (active).

For `O=C(c1csnn1)N1CCC2(CCCN(c3ccc(-c4ccccc4)cc3)C2)CC1`, the “activity, negative = inhibition” value was -15.8%.

For `CCOC(=O)C1=C(c2ccccc2)N=c2s/c(=C\c3cccc(O)c3)c(=O)n2C1c1cccs1` (stereo not given), the AC50 is 10000 nM (active).

Turning to `COc1ccc(N2CCN(CCNC(=O)c3c(C)cc(=O)oc3C)CC2)cc1`, the “activity, negative = inhibition” value was -20.5%.

For the compound `O=C(NNC(=S)NCc1ccco1)c1ccc(Cl)s1`, the AC50 was 7940 nM (active).

`Fc1ccc(C2CC(c3ccco3)=NN2c2ccccc2)cc1` (stereo not given): the concentration at half-maximal activity (AC50) was 2240 nM (active).

For the compound `COC(=O)CN(c1ccccn1)S(=O)(=O)c1ccccc1`, the “activity, negative = inhibition” value was -7.88%.

For the compound `Cc1ccccc1OCCNC(=O)c1ccccc1Sc1ccccc1C#N`, the concentration at half-maximal activity (AC50) is 8910 nM (active).

For `COC(=O)c1nc(NC(=O)c2ccccc2)n[nH]1`, the “activity, negative = inhibition” value is -17.1%.

With `COCCNc1ncnc2ccc(-c3ccccc3CN(C)C)cc12`, the “activity, negative = inhibition” value was 30.9%.

On to `CC(=O)[C@H]1CC[C@@H]2[C@H]3CC=C4C[C@@H](O)CC[C@]4(C)[C@H]3CC[C@]12C`, for which the activity, negative = inhibition is -28.4% [at 25.6 µM].

As to `CCCCCCCC/C=C\CCCCCCCC(=O)NCc1ccc(O)c(OC)c1`, the “activity, negative = inhibition” value is -15.4%.

For the compound `CCC(Sc1nc2cc3c(cc2c(=O)n1Cc1ccco1)OCO3)C(=O)Nc1cccc(OC)c1` (stereo not given), the half-maximal activity concentration (AC50) is 7080 nM (active).

In the case of `NCCCCCCCCCCN`, the “activity, negative = inhibition” value was -14.1%.

Regarding `COc1ccc(C[C@H](N)C(=O)N[C@@H]2[C@H](O)[C@H](n3cnc4c(N(C)C)ncnc43)O[C@@H]2CO)cc1`, the “activity, negative = inhibition” value was 10.8% [at 25.6 µM].

`CC1=NNC(=S)NCCCN2CCN(CCCNC(=S)NN=C(C)C=NNC(=S)NCCCN3CCN(CCCNC(=S)NN=C1)CC3)CC2`: the activity, negative = inhibition is 27% [at 11.4 µM].

As for `O=C(NCc1ccccc1)C(c1ccc(F)cc1)N(Cc1ccco1)C(=O)c1ccccn1` (stereo not given), the AC50 was 4470 nM (active).

As to `CNc1nc(Cl)nc(NC(C)(C)C)n1`, the AC50 was 14100 nM (active).

On to `O=C1CCCc2ccccc2N1Cc1ccccc1Cl`, for which the AC50 is 1000 nM (active).

On to `COc1ccc(OC)c2c(=S)c3ccccc3[nH]c12`, for which the “activity, negative = inhibition” value was -15%.

For the compound `CCOc1ccccc1Nc1ccc(N)cc1S(=O)(=O)O`, the activity, negative = inhibition is -16.1% [at 11.4 µM].

Take `NCCSc1nc2ccccc2s1`: the AC50 is 1580 nM (active).

`O=C1c2cccc3cccc(c23)C(=O)N1CC1CCN(CC(O)COc2ccc3ccccc3c2)CC1` (stereo not given): the AC50 is 7080 nM (active).

In the case of `COc1cc2c(cc1OC)C(C(=O)N1CCN(c3ccccn3)CC1)C(c1cccs1)N(C)C2=O` (stereo not given), the “activity, negative = inhibition” value is -24.5%.

Take `CCOC(=O)c1c(C)nc2sc3c(=O)n(-c4ccc(C(C)=O)cc4)nnc3c2c1-c1ccc(Cl)cc1`: the “activity, negative = inhibition” value is -21.6%.

Consider `CC1CCN(c2cc(N3CCC(C)CC3)c([N+](=O)[O-])cc2/C=C(\C#N)c2nn(-c3ccccc3)c(N)c2C#N)CC1`, for which the AC50 was 447 nM (active).

For the compound `O=c1cnc2cnc(Oc3ccccc3)nc2n1Cc1ccc(F)cc1`, the concentration at half-maximal activity (AC50) is 2510 nM (active).

In the case of `COC(=O)C/C=C\[C@@H](C)[C@@H](/C=N\OC[C@@H]1O[C@H](c2ccccc2)C=C[C@@H]1Oc1ccc(OC)cc1)OC`, the AC50 is 1580 nM (active).

On to `CC(C)NC(=O)CC(=O)N/N=C/c1ccc(F)cc1`, for which the “activity, negative = inhibition” value is 23%.

Regarding `CCOc1ccc(/C=C2\C(=O)c3ccccc3OC2c2ccccc2)cc1` (stereo not given), the half-maximal activity concentration (AC50) was 1120 nM (active).
